In PubChem BioAssay:
Active and inactive are the calls of the source.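 How the source made its calls: active means visual image review flags a hit and inhibition of aggregation exceeds 20%; inconclusive means visual hit but inhibition at or below 20%; inactive means no hit on visual image review.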

Assay: reduction of polyQ htt aggregates in cells – imaging, exon1htt(103Q)mCFP cells, high-content imaging, primary screen (AID 483);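 further: compound exposure lasted 3 days before fixation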;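 on nuclei count: percent of the per-plate median nuclei count of sample wells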
Settings: exon1htt(103Q)mCFP cell line, aggregate imaging, at 2 µM; inhibition of aggregation: stronger effect = higher value; nuclei count: measured here: cell count, toxicity
With `O=C(c1ccco1)N1CCN(c2nc(C(F)(F)F)nc3c2nnn3Cc2ccccc2)CC1` the inhibition of aggregation was -6.6% (inactive) and the nuclei count was 87.1%. With `O=C(CSc1nnc(SCc2ccc(Cl)cc2)s1)N1CCN(C(=O)c2ccco2)CC1` the nuclei count was 116% and the inhibition of aggregation was -21.7% (inactive). For `CCOC(=O)CCNC(=O)Nc1ccc2nc(C)n(Cc3ccccc3Cl)c(=O)c2c1`, the inhibition of aggregation was -9.2% (inactive) and the nuclei count was 89.5%. With `CC(=O)N1CCN(c2ccc(NC(=O)c3ccc(C(C)(C)C)cc3)cc2)CC1` the nuclei count was 97.8% and the inhibition of aggregation was -7.5% (inactive). For `COc1ccc(-n2cnnc2SCCC#N)cc1`, the nuclei count was 82.5% and the inhibition of aggregation was -0.2% (inactive). In the case of `O=S(CC(O)COCc1ccc(Cl)cc1)c1ccccn1` (stereo not drawn), the nuclei count is reported as 107% and the inhibition of aggregation is reported as -11.3% (inactive). With `CN1C(=O)C(O)(CC(=O)c2ccc(F)cc2)c2cc(Br)ccc21` (stereo not drawn) the nuclei count was 69.5% and the inhibition of aggregation was 22.6% (inactive). In the case of `CCn1cc(C(=O)NCC2CCCO2)c(=O)c2cc(S(=O)(=O)N(C)C)ccc21` (stereo not drawn), the nuclei count is reported as 105% and the inhibition of aggregation is reported as -9.8% (inactive). For `OC1(c2cccc(C(F)(F)F)c2)CCNCC1`, the inhibition of aggregation was -1.7% (inactive) and the nuclei count was 106%. For `N#Cc1c(N2CCCC2)nc(N)c2c(N)nc(N3CCCC3)cc12`, the inhibition of aggregation was -6.2% (inactive) and the nuclei count was 84.2%. In the case of `COc1ccc2cc(CN(Cc3ccco3)C(c3nnnn3C3CCCCC3)C(C)C)c(=O)[nH]c2c1` (stereo not drawn), the nuclei count is reported as 119% and the inhibition of aggregation is reported as 2.5% (inactive). In the case of `COc1ccc(C2CC(c3ccc(C)cc3)Nc3ncnn32)cc1` (stereo not drawn), the inhibition of aggregation is reported as -9.1% (inactive) and the nuclei count is reported as 107%. For `Cc1cc(NC(=O)C23CCC(C)(C(=O)O2)C3(C)C)no1` (stereo not drawn), the inhibition of aggregation was 14.4% (inactive) and the nuclei count was 80.2%. In the case of `Cc1cc(C)cc(NC(=O)c2nnn(Cc3cc(C)ccc3C)c2N)c1`, the inhibition of aggregation is reported as -15.9% (inactive) and the nuclei count is reported as 90.3%.
